Measurements as given in PubChem BioAssay (NCI).
The panel holds about 79,000 compounds, 15% with a hit somewhere; the sample as a whole holds those more often. Unmarked numbers belong to inactive results. Calls of active or inactive are those of the source. No stated cut-off is given here; in the data, active means growth inhibition above about 70%; inactive means the rest.

Assays:
[1] = NCI Yeast Anticancer Drug Screen. Data for the rad50 strain (AID 155);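 further: 0% = growth of vehicle-only cultures of the same strain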; details: S. cerevisiae rad50 strain growth inhibition, hits give high values
Procedure, shortened: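 Inhibition values express reduced yeast growth in compound-treated cultures relative to vehicle-treated controls.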

[2] = NCI Yeast Anticancer Drug Screen. Data for the mec2-1 strain (AID 157); details: S. cerevisiae mec2-1 strain, hits give high values
Procedure, shortened: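 Yeast mec2-1 mutant treated with compound. Readout: growth inhibition vs vehicle controls.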

[3] = NCI Yeast Anticancer Drug Screen. Data for the sgs1 mgt1 strain (AID 161);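 further: 0% = growth of cultures given vehicle only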; details: S. cerevisiae sgs1 mgt1 strain, hits give high values
Procedure, shortened: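 Inhibition of yeast growth, normalised to vehicle-treated controls, is reported for a strain bearing genetic alterations in DNA damage repair.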

[4] = NCI Yeast Anticancer Drug Screen. Data for the cln2 rad14 strain (AID 165);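 further: 0% = growth equal to vehicle treated cultures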; details: S. cerevisiae cln2 rad14 strain, hits give high values
Procedure, shortened: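 cln2 rad14 yeast strain; compound exposure; growth inhibition read vs vehicle controls.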

[5] = NCI Yeast Anticancer Drug Screen. Data for the bub3 strain (AID 167); details: S. cerevisiae bub3 mutant strain, hits give high values
Procedure, shortened: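 Steps: expose the mutant yeast strain to compound; grow alongside vehicle-treated cultures; measure growth; express inhibition against the vehicle cultures.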

[6] = NCI Yeast Anticancer Drug Screen. Data for the mlh1 rad18 strain (AID 175); details: S. cerevisiae mlh1 rad18 strain growth inhibition, hits give high values
Procedure, shortened: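 Yeast w/ defined DNA-repair lesions; compound exposure; growth vs vehicle controls → % inhibition.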

[7] = at 5.0 µM (retest, dose inferred, filed as 0.5)
[8] = at 50.0 µM (retest, dose inferred, filed as 5.0)

Row | SMILES | growth inhibition [1, 7] | growth inhibition [1, 8] | growth inhibition ([1]; at 50.0 µM) | growth inhibition [2, 7] | growth inhibition [2, 8] | growth inhibition ([2]; at 50.0 µM) | growth inhibition [3, 7] | growth inhibition [3, 8] | growth inhibition ([3]; at 50.0 µM) | growth inhibition [4, 7] | growth inhibition [4, 8] | growth inhibition ([4]; at 50.0 µM) | growth inhibition [5, 7] | growth inhibition [5, 8] | growth inhibition ([5]; at 50.0 µM) | growth inhibition [6, 7] | growth inhibition [6, 8] | growth inhibition ([6]; at 50.0 µM)
1 | CCOC(=O)/C(=C\c1ccc([N+](=O)[O-])cc1)C(C)=O | 46% | 99% (active) | 92.8% (active) | 39% | 99% (active) | 94.7% (active) | 25% | 98% (active) | 92.5% (active) | 17% | 98% (active) | 87.1% (active) | 40% | 99% (active) | 92.4% (active) | 30% | 99% (active) | 91.8% (active)
2 | N#CC(C(=O)C(=O)Nc1ccc(Cl)c(Cl)c1)c1c(Cl)cccc1Cl (configuration not stated) | -1% | 4% | 25.9% | -2% | -10% | 3.15% | -1% | -1% | 2.95% | 4% | -4% | 43% | -1% | -1% | -3.2% | -2% | -5% | 31.4%
3 | CC(C)(C)c1ccc(O)c(O)c1 | 2% | 56% | 63.4% | 10% | 51% | 61.6% | 11% | 54% | 79.8% (active) | -1% | 16% | -8.95% | -3% | 23% | 37.6% | 10% | 75% (active) | 81.2% (active)
4 | S=c1[nH]c2cc(-c3ccccc3)ccc2o1 | 63% | 98% (active) | 64.2% | 37% | 98% (active) | 53.1% | 17% | 72% (active) | 78% (active) | 52% | 65% | 47.1% | 19% | 52% | 52% | 51% | 98% (active) | 47.8%
5 | CCOC(=O)C1CC(C(=O)OCC)C(=O)C1=O (configuration not stated) | 45% | 96% (active) | 96.3% (active) | 27% | 95% (active) | 91% (active) | 54% | 96% (active) | 43.6% | 28% | 97% (active) | 34.2% | 44% | 97% (active) | 94% (active) | 37% | 98% (active) | 47.9%
6 | CC(NC(=O)OCc1ccccc1)C(=O)NC(C(=O)O)C(C)C (configuration not stated) | 29% | 66% | 63.1% | 22% | 46% | 38% | 27% | 65% | 60.6% | 37% | 48% | 59.6% | 37% | 84% (active) | 34.9% | 14% | 86% (active) | 74% (active)
7 | Nc1ncnc2c1ncn2C1OCC(OCc2ccccc2)C(OCc2ccccc2)C1OCc1ccccc1 (configuration not stated) | 9% | 99% (active) | 98.3% (active) | -25% | 100% (active) | 96% (active) | 13% | 98% (active) | 99.2% (active) | 6% | 98% (active) | 96.8% (active) | 13% | 99% (active) | 97.5% (active) | -4% | 99% (active) | 98.1% (active)
8 | CC(CN(C)C)C(=O)/C=C/c1c(Cl)cccc1Cl (configuration not stated) | 2% | 88% (active) | 86.7% (active) | 8% | 96% (active) | 46.4% | 11% | 94% (active) | 90.2% (active) | 2% | 44% | 29.4% | -1% | 92% (active) | 74.9% (active) | 3% | 97% (active) | 96.5% (active)
9 | COC1CC(OC(=O)c2ccccc2)C2OC(c3ccccc3)OCC2O1 (configuration not stated) | 3% | 26% | 42.5% | 2% | 18% | 8.35% | 1% | 44% | 63.3% | 7% | 39% | -3.35% | 24% | 80% (active) | 15.2% | 6% | 36% | 6.15%
10 | c1ccc(CSc2nnc(SCc3ccccc3)c3[nH]cnc23)cc1 | -3% | 33% | 61.4% | -7% | 38% | 46.9% | -1% | 45% | 46.1% | -4% | 23% | 56% | -3% | 45% | 50.1% | -6% | 34% | 11.9%
11 | C=C(C)C(CC=C(C)C)Cc1c(O)cc(OC)c2c1OC(c1ccc(O)cc1O)C(O)C2=O (configuration not stated) | 29% | 22% | 34.1% | 27% | 28% | 23.4% | -23% | 42% | 55.2% | 19% | 32% | 43.9% | -5% | 38% | 57% | 24% | 23% | 85.3% (active)
12 | O=C(CC(=O)c1cccnc1)c1cccnc1 | 6% | 98% (active) | 98.8% (active) | 9% | 98% (active) | 98% (active) | 7% | 98% (active) | 98.5% (active) | 5% | 98% (active) | 76.7% (active) | 8% | 98% (active) | 97.7% (active) | 7% | 98% (active) | 99% (active)
13 | Cc1ccc(C)c(NC(=O)CCC(=O)CC(=O)c2ccncc2)c1 | -4% | 12% | -32% | 3% | 4% | 7.45% | 8% | 4% | 16.8% | -4% | 3% | 1.25% | -7% | 4% | 10.7% | 0% | -1% | 24.1%
14 | Nc1ccccc1SC(/C=C/NNC1=NC(c2ccccc2)C(c2ccccc2)=NN1)c1ccccc1 (configuration not stated) | 43% | 43% | 93% (active) | 7% | 7% | 93% (active) | 19% | 19% | 91.5% (active) | 29% | 29% | 91.7% (active) | 30% | 30% | 93.3% (active) | 11% | 11% | 91.8% (active)
15 | O=c1cccccc1[O-].O=c1cccccc1[O-].O=c1cccccc1[O-].[Nd+3] | 11% | 11% | 91.9% (active) | 20% | 20% | 91% (active) | 15% | 15% | 89.3% (active) | 3% | 3% | 80.9% (active) | 9% | 9% | 92.5% (active) | 13% | 13% | 87.2% (active)
16 | O=C(O)C1OC(Oc2ccc3oc4ccccc4c(=O)c3c2)C(O)C(O)C1O (configuration not stated) | -23% | 91% (active) | 48.8% | 3% | 33% | 40.2% | -1% | 48% | 30.8% | 4% | 15% | 56.5% | 10% | 64% | 47.1% | 7% | 39% | 57.9%
17 | CS(=O)(=O)OCCN(CCOS(C)(=O)=O)c1ccc(C=Nc2cccc(Br)c2)c(Cl)c1 | 1% | 22% | 41.5% | -3% | 1% | -2.3% | -3% | 12% | 2.5% | -4% | -4% | -49.9% | 0% | 1% | 6.85% | 5% | 36% | 68.5%
18 | Cc1cc(C2CCCCC2)n(O)c(=O)c1 | 98% (active) | 99% (active) | 98.8% (active) | 98% (active) | 99% (active) | 99.2% (active) | 98% (active) | 99% (active) | 99.5% (active) | 96% (active) | 98% (active) | 99.3% (active) | 96% (active) | 99% (active) | 98.7% (active) | 98% (active) | 99% (active) | 99.3% (active)
19 | N#CCCN(C(=S)Nc1ccc(Cl)c(Cl)c1)C1CCCCC1 | 2% | 91% (active) | 78.9% (active) | 0% | 91% (active) | 79.7% (active) | 2% | 90% (active) | 86.3% (active) | -1% | 83% (active) | 71.9% (active) | 2% | 88% (active) | 79.2% (active) | 3% | 90% (active) | 75.1% (active)
